# Results published in PubChem BioAssay.
# Unmarked numbers belong to inactive results. For part of these data: Entries with a potency or affinity are not part of this list. The source made the active and inactive calls. Unless noted, the rule behind the calls is not given here.
# How the values were obtained:
# [1] = antimalarial activity against Dd2 strain (AID 2302;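 active = growth inhibition above 50% at the single 2 µM test dose, taken to imply half-maximal potency below 2 µM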;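 note: 0% = DMSO untreated growth and 100% = chloroquine plus artemisinin killed control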); details: P. falciparum Dd2 in RBCs, LDH growth readout, 72 h; at 2 µM; stronger effect = higher value
# [2] = target: L-lactate dehydrogenase (Plasmodium falciparum (isolate CDC / Honduras)) (UniProt Q27743); experiment: PfLDH activity inhibition – cell lysate, 3D7 strain, counter-screen for P. falciparum growth inhibition project (AID 2304);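 note: 0% = vehicle and 100% = reference inhibitor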; details: P. falciparum 3D7 crude extract, LDH APAD/NBT absorbance; at 2 µM; stronger effect = higher value
# [3] = inhibition of 3D7 malaria parasite growth – strain 3D7 (AID 2306);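 note: 0% = DMSO wells and 100% = chloroquine plus artemisinin control wells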; details: P. falciparum 3D7 erythrocytic growth, LDH absorbance, 72 h; at 2 µM; stronger effect = higher value
# [4] = target: Calcium-dependent protein kinase 1 (Plasmodium falciparum (isolate 3D7)) (UniProt P62344); experiment: PfCDPK1 kinase inhibitors, biochemical, TCAMS library (AID 1159585; cut-off not given, nearly all actives have IC50 up to about 0.98 µM;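 note: inhibitors leave more ATP so luminescence rises with inhibition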); details: recombinant PfCDPK1, Kinase-Glo ATP depletion luminescence
# [5] = target: Plasmodium falciparum protein kinase 6 (PK6, PF3D7_1337100) (UniProt Q8IDW1); experiment: PfPK6 kinase inhibitors, biochemical, TCAMS library (AID 1159586); details: recombinant PfPK6, Kinase-Glo ATP depletion luminescence
# [6] = target: Protein kinase 7 (PK7), Plasmodium falciparum 3D7 (PF3D7_0213400) (UniProt Q7YTF7); experiment: inhibition of Plasmodium PK7 catalytic activity – biochemical, TCAMS antimalarial set, Kinase-Glo luminescence (AID 1159587); details: recombinant PfPK7, Kinase-Glo ATP depletion luminescence
# [7] = target: Calcium-dependent protein kinase 4 (Plasmodium falciparum (isolate 3D7)) (UniProt Q8IBS5); experiment: PfCDPK4 kinase inhibitors, biochemical, TCAMS library (AID 1159588; cut-off not given, nearly all actives have IC50 up to about 0.91 µM); details: recombinant PfCDPK4, Kinase-Glo ATP depletion luminescence
# Calcium-dependent protein kinase 4 (Plasmodium falciparum (isolate 3D7)), sequence (Q8IBS5 whole entry, looked up): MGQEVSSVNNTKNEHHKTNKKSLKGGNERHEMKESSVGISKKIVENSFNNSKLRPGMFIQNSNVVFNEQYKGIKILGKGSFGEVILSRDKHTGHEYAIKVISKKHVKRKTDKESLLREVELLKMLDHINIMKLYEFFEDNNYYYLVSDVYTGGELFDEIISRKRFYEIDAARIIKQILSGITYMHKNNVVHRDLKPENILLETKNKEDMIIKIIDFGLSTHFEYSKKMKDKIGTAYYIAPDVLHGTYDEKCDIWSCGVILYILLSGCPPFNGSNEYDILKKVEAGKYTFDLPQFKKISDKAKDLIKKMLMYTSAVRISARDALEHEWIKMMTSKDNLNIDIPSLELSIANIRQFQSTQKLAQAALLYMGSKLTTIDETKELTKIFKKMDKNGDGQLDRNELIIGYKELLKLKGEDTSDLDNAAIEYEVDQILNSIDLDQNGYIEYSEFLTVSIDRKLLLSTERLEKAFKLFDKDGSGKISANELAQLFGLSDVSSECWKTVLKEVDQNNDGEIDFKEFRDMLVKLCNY
# Plasmodium falciparum protein kinase 6 (PK6, PF3D7_1337100), sequence (Q8IDW1 1-305): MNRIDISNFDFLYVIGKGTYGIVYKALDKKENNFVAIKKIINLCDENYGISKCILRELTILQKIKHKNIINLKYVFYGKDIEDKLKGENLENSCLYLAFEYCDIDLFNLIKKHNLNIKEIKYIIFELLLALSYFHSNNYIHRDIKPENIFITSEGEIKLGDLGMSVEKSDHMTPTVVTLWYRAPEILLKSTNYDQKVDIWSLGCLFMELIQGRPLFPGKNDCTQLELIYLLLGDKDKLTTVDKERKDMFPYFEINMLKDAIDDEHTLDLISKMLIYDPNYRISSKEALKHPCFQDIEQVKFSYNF
# L-lactate dehydrogenase (Plasmodium falciparum (isolate CDC / Honduras)), sequence (Q27743 whole entry, looked up): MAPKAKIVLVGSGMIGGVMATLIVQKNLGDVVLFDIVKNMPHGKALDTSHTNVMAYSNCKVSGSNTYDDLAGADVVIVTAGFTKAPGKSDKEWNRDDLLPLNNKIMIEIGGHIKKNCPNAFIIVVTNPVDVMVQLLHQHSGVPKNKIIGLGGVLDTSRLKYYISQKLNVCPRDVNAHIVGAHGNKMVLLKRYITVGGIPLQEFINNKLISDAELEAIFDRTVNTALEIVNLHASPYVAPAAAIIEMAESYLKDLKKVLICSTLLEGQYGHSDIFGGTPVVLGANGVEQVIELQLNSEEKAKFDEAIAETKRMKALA
# Protein kinase 7 (PK7), Plasmodium falciparum 3D7 (PF3D7_0213400), sequence (Q7YTF7 1-343): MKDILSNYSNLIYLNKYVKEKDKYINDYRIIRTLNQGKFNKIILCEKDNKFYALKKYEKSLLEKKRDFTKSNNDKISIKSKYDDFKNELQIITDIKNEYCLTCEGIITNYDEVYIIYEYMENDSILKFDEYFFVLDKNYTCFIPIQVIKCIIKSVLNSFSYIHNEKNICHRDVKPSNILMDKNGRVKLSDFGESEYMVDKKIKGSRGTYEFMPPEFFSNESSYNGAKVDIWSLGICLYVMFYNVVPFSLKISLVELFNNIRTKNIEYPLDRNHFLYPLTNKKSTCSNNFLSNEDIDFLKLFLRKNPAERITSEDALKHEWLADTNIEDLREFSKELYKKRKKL
# Calcium-dependent protein kinase 1 (Plasmodium falciparum (isolate 3D7)), sequence (P62344 whole entry, looked up): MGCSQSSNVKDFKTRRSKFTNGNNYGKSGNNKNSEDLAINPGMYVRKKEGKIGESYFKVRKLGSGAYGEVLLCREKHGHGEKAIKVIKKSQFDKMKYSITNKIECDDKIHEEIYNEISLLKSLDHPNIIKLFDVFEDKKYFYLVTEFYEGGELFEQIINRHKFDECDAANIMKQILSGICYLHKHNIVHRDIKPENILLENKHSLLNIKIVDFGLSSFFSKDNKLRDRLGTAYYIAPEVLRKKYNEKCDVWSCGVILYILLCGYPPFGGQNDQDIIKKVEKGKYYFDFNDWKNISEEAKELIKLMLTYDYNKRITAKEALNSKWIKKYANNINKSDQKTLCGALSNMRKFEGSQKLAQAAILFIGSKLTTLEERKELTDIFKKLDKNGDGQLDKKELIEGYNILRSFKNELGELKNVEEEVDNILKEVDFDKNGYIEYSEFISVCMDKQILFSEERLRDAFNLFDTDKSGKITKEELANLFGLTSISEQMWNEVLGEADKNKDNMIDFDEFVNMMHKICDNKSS
Structure (SMILES),growth inhibition [1],inhibition [2],growth inhibition [3],outcome [4],outcome [5],outcome [6],outcome [7]
CC(C)n1c(C(C)(C)C)cc2c3c(N)nc(N)nc3ccc21,99% (active),-3%,100% (active),inactive,inactive,inactive,inactive
CCc1cc(COc2ccc(CNCCC(C)C)cc2I)c(OCc2ccccc2)c(COc2ccc(CNCCC(C)C)cc2I)c1,15%,0%,89% (active),inactive,inactive,inactive,inactive
COc1cc(Cc2cnc(N)nc2N)cc(OCCCS(=O)(=O)O)c1OC,-6%,1%,88% (active),inactive,inactive,inactive,inactive
CN=C(N)c1ccc(NC(=O)C=Cc2ccc(C(=O)Nc3ccc(C(N)=NC)cc3)cc2)cc1,100% (active),1%,97% (active),inactive,inactive,inactive,inactive
CCCCNCCOc1ccc(-c2nc(-c3ccccc3)c(-c3ccccc3)[nH]2)cc1,34%,-5%,100% (active),inactive,inactive,inactive,inactive
Nc1nc(N)c2c(Sc3ccc(F)cc3)cccc2n1,-3%,3%,88% (active),inactive,inactive,inactive,inactive
COc1ccc(-c2cnc(N)nc2N)cc1Cl,1%,4%,84% (active),inactive,inactive,inactive,inactive
Nc1nc(N)c2cc(Cc3ccccc3Cl)cnc2n1,-2%,4%,93% (active),inactive,inactive,inactive,inactive
C=CCn1ccc2c3c(N)nc(N)nc3ccc21,91% (active),-7%,89% (active),inactive,inactive,inactive,inactive
c1ccc(CN2CCN(CCCCNc3c4ccccc4nc4ccccc34)CC2)cc1,101% (active),-6%,102% (active),inactive,inactive,inactive,inactive
CCNC(=O)CCc1cccc(Br)c1,54% (active),6%,89% (active),inactive,inactive,inactive,inactive
CCCCc1nc2nc(N)nc(N)c2cc1CCC,-3%,-1%,97% (active),inactive,inactive,inactive,inactive
CCCCN(CCCC)Cc1cc(N(C)c2ccc([N+](=O)[O-])cn2)ccc1O,98% (active),7%,98% (active),inactive,inactive,inactive,inactive
Oc1ccc2c(CNC3CCCCC3)c(O)ccc2c1CNC1CCCCC1,101% (active),-4%,101% (active),inactive,inactive,inactive,inactive
O=c1c2ccc(Sc3ccccn3)cc2n(-c2ccccc2)c2cc(Sc3ccccn3)ccc12,70% (active),-3%,89% (active),inactive,inactive,inactive,inactive
Cc1nc(N)nc(N)c1-c1ccc(Br)c(Br)c1,1%,-2%,94% (active),inactive,inactive,inactive,inactive
CC(C)Cn1cc2c(ccc3nc(N)nc(N)c32)n1,2%,-2%,97% (active),inactive,inactive,inactive,inactive
COc1cc(Cc2cnc(N)nc2N)cc(OCCCCCCN)c1OC,-4%,-6%,96% (active),inactive,inactive,inactive,inactive
COCCOCCOCCn1ccc2c3c(N)nc(N)nc3ccc21,0%,-10%,97% (active),inactive,inactive,inactive,inactive
Cc1[nH]c(C)c(-c2ccc(Oc3ccc(Cl)cc3)cc2)c(=O)c1C,95% (active),-8%,96% (active),inactive,inactive,inactive,inactive
Cc1[nH]c(C)c(-c2ccc(Oc3ccc(Cl)cc3)c(Cl)c2)c(=O)c1Br,96% (active),-1%,97% (active),inactive,inactive,inactive,inactive
CCCCNCc1cc(Cl)c2ccccc2c1O,100% (active),0%,102% (active),inactive,inactive,inactive,inactive
CCCc1cc(Cc2cnc(N)nc2N)c2cccnc2c1OC,3%,2%,98% (active),inactive,inactive,inactive,inactive

Structure (SMILES),growth inhibition [1],inhibition [2],growth inhibition [3],outcome [4],outcome [5],outcome [6],outcome [7]
Cc1cc(=O)c(-c2ccc(OCc3ccc(Cl)cc3)cc2)c(C)[nH]1,76% (active),-1%,93% (active),inactive,inactive,inactive,inactive
Cc1cccc(-c2c(C)nc(N)nc2N)c1,-9%,-6%,88% (active),inactive,inactive,inactive,inactive
CCOC(=O)N1CCN(CCCCCNc2cc(C)nc(/N=C(\N)Nc3ccc(Cl)cc3)n2)CC1,0%,-1%,101% (active),inactive,inactive,inactive,inactive
CCCc1cc(OC)c(CC2c3cc(O)c(Cl)cc3C(c3ccccc3)CN2C)cc1OC (stereo not given),100% (active),4%,100% (active),inactive,inactive,inactive,inactive
CC(C)Oc1ccc2ccccc2c1CNCCCCCCNCc1c(OC(C)C)ccc2ccccc12,90% (active),-7%,99% (active),inactive,inactive,inactive,inactive
Cc1[nH]c(C)c(-c2ccc(Oc3ccc(F)cc3)cc2)c(=O)c1Br,98% (active),-1%,100% (active),inactive,inactive,inactive,inactive
COc1ccccc1-c1nc2c(ccc3nc(N)nc(N)c32)[nH]1,93% (active),2%,101% (active),inactive,inactive,inactive,inactive
Cc1[nH]c(C)c(-c2ccc(Oc3cc(Cl)cc(Cl)c3)cc2)c(=O)c1Br,97% (active),-6%,96% (active),inactive,inactive,inactive,inactive
CC(=O)Oc1c(Cl)c(C)nc(C)c1-c1ccc(Oc2ccc(Cl)cc2)cc1,96% (active),0%,98% (active),inactive,inactive,inactive,inactive
COc1ccc(OC)c(CC2c3ccc(Br)c(O)c3CCN2C)c1 (stereo not given),97% (active),-7%,98% (active),inactive,inactive,inactive,inactive
Cc1[nH]c(C)c(-c2ccc(-c3ccc(F)cc3)cc2)c(=O)c1Cl,96% (active),-2%,96% (active),inactive,inactive,inactive,inactive
COc1cc(Cc2cnc(N)nc2N)cc(OCCCC(=O)O)c1OC,-3%,3%,84% (active),inactive,inactive,inactive,inactive
COc1ccc(OC)c(Cc2c(C)nc3nc(N)nc(N)c3c2C)c1,0%,-2%,90% (active),inactive,inactive,inactive,inactive
COc1ccc2nc3cc(Cl)ccc3c(Nc3ccc(Oc4ccc(Nc5c6ccc(Cl)cc6nc6ccc(OC)cc56)cc4)cc3)c2c1,93% (active),7%,86% (active),inactive,inactive,inactive,inactive
CCCOc1cc2c(cc1OCCC)C(C=Cc1ccc(Cl)cc1Cl)=NC(C)C2 (stereo not given),75% (active),-5%,90% (active),inactive,inactive,inactive,inactive
Cc1[nH]c(C)c(-c2ccc(Sc3ccc(Cl)cc3)cc2)c(=O)c1Br,97% (active),0%,98% (active),inactive,inactive,inactive,inactive
CCCc1cc(Cc2cnc(N)nc2N)cc2c1OC(C)(C)C2,3%,-1%,89% (active),inactive,inactive,inactive,inactive
Cc1nc(N)nc(N)c1-c1cc(Cl)c(Cl)c(Cl)c1,0%,2%,97% (active),inactive,inactive,inactive,inactive
CC(=O)Oc1c(Br)c(C)nc(C)c1-c1ccc(Oc2ccc(OC(F)(F)F)cc2)cc1,97% (active),-4%,98% (active),inactive,inactive,inactive,inactive
CCCc1cc2c3c(N)nc(N)nc3ccc2n1CC,6%,-1%,96% (active),inactive,inactive,inactive,inactive
CC(=NNc1nc2ccccc2s1)c1ccccn1,47%,-2%,88% (active),inactive,inactive,inactive,inactive
Nc1nc(N)c2cc(Cc3ccc([N+](=O)[O-])cc3)cnc2n1,-3%,-2%,91% (active),inactive,inactive,inactive,inactive
